High-throughput results deposited in PubChem BioAssay by National Center for Advancing Translational Sciences (NCATS).
KB-V1 cytotox: kills drug-selected multidrug resistant KB-V1 cells | Potency, µM (doses to about 46.1 µM), actives largely listed as cytotoxic | 400,000 tested, 3.4% active | KB-V1 MDR cells viability, CellTiter-Glo, 72 h; further: potency means the concentration at half of the fitted maximal effect; on the % scale 0 is the no-effect control and ±100 the full control effect; nearly all actives have a fitted effect of over 60% in size
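Readout: CellTiter-Glo luminescence, 10 min after addition. Cells: KB-V1 MDR subline, 72 h at 37 degrees C with compound. Analysis: corrected, normalized data fitted to concentration-effect curves.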
DRD3 agonist: D3 dopamine receptor (human) agonism; P35462; D3R DiscoveRx beta-arrestin cells, luminescence, 90 min; max activation, %; 410,000 tested, 0.58% active; in the data active means max activation above about 30%; further: 0% is about no effect
Target sequence (P35462 whole entry, looked up): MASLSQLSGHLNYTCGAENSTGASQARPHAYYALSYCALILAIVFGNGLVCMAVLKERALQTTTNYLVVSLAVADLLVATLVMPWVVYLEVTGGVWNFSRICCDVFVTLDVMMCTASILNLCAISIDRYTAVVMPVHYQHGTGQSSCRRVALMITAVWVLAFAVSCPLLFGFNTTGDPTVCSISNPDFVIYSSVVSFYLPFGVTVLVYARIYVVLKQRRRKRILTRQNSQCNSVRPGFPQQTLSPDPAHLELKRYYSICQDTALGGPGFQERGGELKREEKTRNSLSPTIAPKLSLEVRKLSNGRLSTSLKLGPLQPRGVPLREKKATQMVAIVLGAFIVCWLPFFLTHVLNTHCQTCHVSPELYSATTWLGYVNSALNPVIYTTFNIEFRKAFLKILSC
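Agonist-mode cell screen: cells plated at 1500/well and incubated overnight at 37 °C, then exposed to library compounds for 90 min at 37 °C. Detection reagent was added for 30–60 min at room temperature, and luminescence was read.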
SW480 rereplic: inducers of DNA re-replication in SW480 colon cancer cells; SW480 DNA re-replication, Hoechst DNA content imaging, 48 h; Potency, µM (series often up to 46.1 µM), inactives show at the highest dose re-replication activation, most hits filed as activators; 340,000 tested, 1.8% active; AID 624297; further: potency means the concentration at half of the fitted maximal effect; % of control where 0% means no effect; nearly all actives have a fitted effect of over 55% in size
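Compounds, transferred as 23 nL by pin tool, were incubated with cells for 48 hr; DNA content per nucleus was then quantified by Hoechst staining and fluorescence plate imaging.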
KB-3-1 tox: kills parental KB-3-1 adenocarcinoma cells; KB-3-1 viability, CellTiter-Glo ATP luminescence, 72 h; 400,000 tested, 1.4% active; Potency, µM (top dose mostly 46.1 µM), actives largely listed as cytotoxic; further: potency means the concentration at half of the fitted maximal effect; on the % scale 0 is the no-effect control and ±100 the full control effect; nearly all actives have a fitted effect of over 60% in size
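Cytotoxicity measured as CellTiter-Glo luminescence after 72 h at 37 C. Compound titrations were pinned onto drug-naive KB-3-1 parental adenocarcinoma cells grown in DMEM with 10% FBS, and normalized data fitted to concentration-response curves.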
D3 antag: blocks the human D3 dopamine receptor; D3R cells, DiscoveRx beta-arrestin luminescence, antagonist mode; stronger effect = lower value; max response, negative = inhibition, %; AID 652054; 360,000 tested, 2.5% active; in the data active means max response below about -50%; inconclusive means no clear call, values can overlap the other calls; further: on the % scale 0 is the no-effect control and ±100 the full control effect
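Cells expressing the human receptor were seeded at 1500 cells/well, incubated overnight at 37 degrees C in 5% CO2, then exposed to library compounds with dopamine controls for 90 minutes at 37 degrees C before luminescent detection.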
MCF10A rereplic: induces DNA re-replication in MCF 10a normal breast cells; MCF 10A DNA re-replication, Hoechst nuclear intensity, 48 h; Potency, µM (doses to about 46.1 µM), inactives show top-dose activity, positive = re-replication, most hits filed as activators; 350,000 tested, 2.9% active; further: potency means the concentration at half of the fitted maximal effect; % of control where 0% means no effect; nearly all actives have a fitted effect of over 50% in size
* marks the source's active call; other numbers are inactive results; i = inactive; ? = inconclusive; . = no result given; ! = not confirmed by another sample; [ ] = another dose, or the depositor's remark. An excerpt weighted towards active compounds, which were near 8.9% of everything screened. Unless noted, the call rests on the fitted dose curve; in most records, active means well fitted curve in the direction sought with a large enough effect; inconclusive means small, poorly fitted or top-dose-only effect, or another doubt; inactive means no such curve, though single readings can be large; an effect the other way counts as inactive or inconclusive.

SMILES	KB-V1 cytotox	DRD3 agonist	SW480 rereplic	KB-3-1 tox	D3 antag	MCF10A rereplic
Nc1nc(-c2ccco2)c(-c2ccco2)s1	i	-12	1%	i	-58*	13%
CCOc1ccc(CNC(=O)c2ccc3c(c2)N(CC)CCS3)cc1	i	-13	6%	i	-67*	11%
COc1cccc(C2CC(=O)Nc3c2c(=O)n(C)c2ncnn32)c1OC (stereo not drawn)	i	-15	.	i	.	.
CC(=O)c1cc(-c2ccc(F)cc2)n(CC(=O)NC2CCC(C)CC2)c1C (stereo not drawn)	?	0	.	i	.	.
COC(=O)/C=C/c1ccccc1S(=O)(=O)NC(C)C	i	.	.	i	.	.
O=c1[nH]c(/C=C/c2ccc(OC(F)F)cc2)nc2c1cnn2-c1ccccc1	i	1	9.2µM*	i	-2	15µM*
CC(C)OC(=O)C(NC(=O)c1ccccc1)=C1CCCCC1	21µM*	0	-1%	i	-7	13%
COc1ccc(-n2nc3c(N4CCCC(C(=O)NCCc5ccc(C)cc5)C4)nnc(C)c3c2C)cc1 (stereo not drawn)	?	5	.	?	.	.
COc1ccc(OCC(=O)OC(C)CN2CCCCC2)cc1 (stereo not drawn)	i	2	-92%	i	-11	1%
O=C(NCc1ccccc1)c1cccc(COc2cc(Cl)ccc2Cl)c1	21µM*	-5	?	i	-72*	27%
Cc1ccc(CNC(=O)Cn2c(=O)n(-c3ccc(C)c(F)c3)c(=O)c3sc4ccccc4c32)cc1	i	-11	.	i	.	.
Oc1ccc(CN2CCN(c3ccccc3)CC2)c2cccnc12	i	-26	?	?	-100*	?
COc1cc(/C=N\NC(=O)c2ccc(-c3ccccc3)cc2)cc(OC)c1O	i	2	0%	i	11	?
O=C(/C=C/c1ccc(F)cc1)NC(=S)Nc1ccccc1C(=O)NC1CCCCC1	16µM*	1	?	i	-12	?
COc1ccc2c(c1)CCc1c(C(=O)NCCN3CCOCC3)noc1-2	12µM*	-20	2%	i	-25	-2%
C/C(=C\C(=O)c1ccc(Br)cc1)Nc1ccc(Cl)cc1	i	4	2%	i	15	9%
CCCc1cc(N2CCCC(C(=O)Nc3ccc(OC)cc3OC)C2)n2ncnc2n1 (stereo not drawn)	3.7µM*	10	-2%	?	27	-5%
CN(C)Cc1c(O)ccc2c3c(c(=O)oc12)CCCCC3	i	5	-31%	i	16	-20%
COCc1cc(C)nc2sc3c(c12)NC(c1ccccc1C(=O)O)N(c1cccc(C(F)(F)F)c1)C3=O (stereo not drawn)	.	-16	.	.	.	.
CCOC(=O)c1[nH]c(C)c(C(=O)N2CCOCC2)c1C	i	-5	-3%	i	0	-4%
OC1(c2ccc(Br)cc2)CCN(Cc2cccc(Br)c2)CC1	i	-17	10%	i	-106*	5%
CCOc1ccc2nc(NC(=O)c3ccoc3C)sc2c1	8.2µM*	0	-5%[9.22 µM]	10µM*	15	21%
CCOC(=O)c1nnc(-c2ccc(C)cc2)nc1Oc1ccc(Cl)cc1Cl	i	6	-7%	i	20	?
Cc1nc(N2CCCC2)ncc1C(=O)Nc1ccccc1	i	3	.	i	.	.
CSc1nc(NCc2ccco2)c2ccccc2n1	12µM*	7	-33%	?	21	1%
SMILES	KB-V1 cytotox	DRD3 agonist	SW480 rereplic	KB-3-1 tox	D3 antag	MCF10A rereplic
COc1ccccc1CNC(=O)c1cnc2sc(N3CCOCC3)nn2c1=O	.	-14	.	.	.	.
O=C(CCl)N1N=C(c2ccco2)CC1c1ccco1 (stereo not drawn)	?	-6	21µM*	?	0	?
CCc1ccc2[nH]cc(S(=O)(=O)c3ccc(C)c(C)c3)c(=O)c2c1	i	3	-10%	i	-10	27%
Cc1cc(C)nc(N2CCCC(C(=O)Nc3ccc4c(c3)OCO4)C2)n1 (stereo not drawn)	23µM*	4	3%	i	12	11%
O=C(CN(C(=O)CNS(=O)(=O)c1ccccc1)C1CCCC1)NCC1CCCO1 (stereo not drawn)	i	2	-4%	i	-53*	2%
CCOC(=O)c1nnc(-c2ccccc2)nc1Sc1c(Cl)cccc1Cl	i	-15	?	i	?	15µM*
COc1ccccc1OCCCn1c(=O)oc2ccccc21	i	6	-6%	i	10	2%
CCN(C(=O)c1cc2c(s1)-c1ccccc1OC2)c1cc(Cl)ccc1OC	i	-16	.	i	.	.
Cc1ccsc1/C=C(\C(=O)c1ccc(OC(C)C)cc1)c1nc2ccccc2o1	?	-1	8.2µM*	i	-17	18%
COc1ccc(-c2nnn(CC(=O)N3CCOCC3)n2)cc1	i	5	-5%	i	-60*	-14%
c1ccc(-c2cnc(SCCN3CCOCC3)n2CC2CCCO2)cc1 (stereo not drawn)	i	-2	3%[9.22 µM]	i	-57*	-12%
O=C1NC[C@H](CCCCN2CCN(Cc3ccccc3)C(=O)C2=O)N(CCC2CCCCC2)C1=O	?	33*	.	i	-27	.
Cc1nc2ccc(NS(=O)(=O)c3cccc([N+](=O)[O-])c3)cc2s1	i	36*	2%	i	20	-6%
COc1ccc(C(=O)N=c2sc3c(C)ccc(OC)c3n2C)cc1	5.8µM*	7	11%	9.2µM*	20	8%
COc1ccc(C)cc1NC(=O)C(NCC1CCCO1)c1ccccc1 (stereo not drawn)	16µM*	-12	28%	i	?	?
Cc1ccc(C(=O)NC(=S)Nc2ccccc2C(F)(F)F)cc1C	i	-1	-11%	i	-80*	?
CCOC(=O)N1CCN(Cc2ccccn2)CC1	i	15	-4%	i	?	-1%
CCN(CC)c1ccc(C(=O)N/N=C(\C)c2cccnc2)cc1	?	0	-4%	i	10	20%
CCOC(=O)c1ccc(NC(=O)/C(C#N)=C/c2ccc(OC)cc2)cc1	i	3	.	?	.	.
COc1ccc(Cl)cc1Nc1cc(C)nc2ccccc12	?	-8	-1%	?	-4	?
CNC(=O)NC(=O)C(C)OC(=O)c1oc2ccccc2c1CSc1ccc(Cl)cc1 (stereo not drawn)	i	-8	1%	i	-22	?
COc1nc(/C=C/N(C)C)c([N+](=O)[O-])c(OC)n1	i	-5	-1%	i	-5	6.5µM*
